Bioassay records as filed in PubChem.
An excerpt weighted towards active compounds, which were near 2.4% of everything screened.
Pol iota inh – inhibitors of human DNA polymerase iota | Q9UNA4 | Pol iota fluorescent replication assay, 10 min | Potency, µM (titrated, usually from 115 µM), for the others: at the highest dose activity, negative = inhibition, most hits filed as inhibitors | 390,000 tested, 1% active | AID 588590
Target sequence (Q9UNA4 whole entry, looked up): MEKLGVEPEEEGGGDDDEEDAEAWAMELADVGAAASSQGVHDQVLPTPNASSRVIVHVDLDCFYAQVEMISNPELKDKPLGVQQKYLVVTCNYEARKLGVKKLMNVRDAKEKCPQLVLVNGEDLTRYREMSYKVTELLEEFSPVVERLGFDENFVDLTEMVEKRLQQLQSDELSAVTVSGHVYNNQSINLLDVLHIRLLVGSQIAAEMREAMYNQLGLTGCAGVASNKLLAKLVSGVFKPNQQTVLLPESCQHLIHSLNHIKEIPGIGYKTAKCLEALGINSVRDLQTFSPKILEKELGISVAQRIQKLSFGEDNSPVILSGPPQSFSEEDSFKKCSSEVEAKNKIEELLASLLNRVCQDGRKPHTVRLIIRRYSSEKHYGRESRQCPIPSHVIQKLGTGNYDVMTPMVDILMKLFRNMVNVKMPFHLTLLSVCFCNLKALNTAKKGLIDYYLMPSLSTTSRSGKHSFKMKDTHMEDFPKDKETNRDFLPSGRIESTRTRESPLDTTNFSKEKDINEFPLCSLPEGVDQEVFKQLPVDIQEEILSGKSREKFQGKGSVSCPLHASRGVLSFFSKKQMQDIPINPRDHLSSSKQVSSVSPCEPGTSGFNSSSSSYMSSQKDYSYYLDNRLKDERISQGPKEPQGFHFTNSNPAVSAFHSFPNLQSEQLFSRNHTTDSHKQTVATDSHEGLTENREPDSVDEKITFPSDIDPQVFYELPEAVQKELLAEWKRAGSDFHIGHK
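Fluorescent replication assay read twice, at 0 min and 10 min after adding 50 nM (final) substrate. Enzyme (10 nM) and compounds were first incubated 15 min at room temperature; enzyme-free buffer wells were negative controls.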
Pol kappa inh-1 – inhibitors of human DNA polymerase kappa; Q9UBT6; purified Pol kappa, fluorescent DNA synthesis assay, 10 min; Potency, µM (doses to about 107 µM), without a hit: at the top dose activity, negative = inhibition, hits mostly inhibitors; 400,000 tested, 0.53% active; note: % is set by controls: 0 for no effect and ±100 for the full control effect
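Kinetic fluorescence screen: compound preincubated 15 min RT with 10 nM enzyme; 50 nM substrate (final) initiates; reads at 0/10 min.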
GLS inh – blocks human kidney-isoform glutaminase activity; O94925; GLS enzymatic activity, qHTS titration; Potency, µM (highest dose often 45.5 µM), without a hit: at the top dose activity change, negative = inhibition, usual class: inhibitors; 410,000 tested, 0.21% active; note: % is set by controls: 0 for no effect and ±100 for the full control effect
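hKGA; 45 mM KH2PO4 pH 8.2 + 0.02% Tween-20; cpd via pin tool; 1 mM Gln soln; GluOx/HRP/Amplex Red; RT 30 min; fluor. t0 & final.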
Pol eta inh-1 – blocks human DNA polymerase eta activity; Q9Y253; recombinant Pol eta, fluorescent DNA replication assay; Potency, µM (titrated, usually from 114 µM), inactives show at the highest dose activity change, negative = inhibition, usual class: inhibitors; 390,000 tested, 1.2% active; note: % is set by controls: 0 for no effect and ±100 for the full control effect
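Pol eta at 10 nM preincubated with compounds 15 min at room temperature; reaction started with fluorescent substrate (50 nM final) and read kinetically at 0 and 10 min.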
APE1 inh – APE1 (human) endonuclease inhibition; P27695; recombinant APE1, TAMRA/BHQ-2 abasic DNA cleavage fluorescence; Potency, µM (highest dose often 65.8 µM), for inactives: at the top dose activity change, negative = inhibition, usual class: inhibitors; 350,000 tested, 0.35% active; AID 2517;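 note: plate controls were vehicle for no effect and reference inhibitor for full effect; nearly all actives have a fitted effect of over 55% in size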
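Endonuclease cleavage of a quenched abasic-site DNA duplex (50 nM) by APE1 (0.75 nM) was tracked by TAMRA dequenching. Compounds were preincubated with enzyme 15 min at room temperature; data normalized to buffer-only and DMSO wells plus NSC13755 control.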
POLB inh – DNA polymerase beta (human) inhibition | P06746 | Pol beta primer extension/strand displacement, fluorescence kinetic | Potency, µM (highest dose often 114 µM), for the others: at the top dose activity change, negative = inhibition, actives largely listed as inhibitors | 340,000 tested, 1.3% active | AID 485314; note: % is set by controls: 0 for no effect and ±100 for the full control effect
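Reaction started by 50 nM substrate onto compound-treated Pol beta (10 nM, 15 min preincubation, room temperature); plates read at 0 min and 10 min. Normalized concentration-effect data fitted by four-parameter Hill equation.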
PGK validate – TbPGK inhibition, hit validation. shares compounds with Pol kappa inh-1. TbPGK coupled GAPDH assay, Kinase-Glo luminescence. Potency, µM (doses to about 57.5 µM), for the others: at the highest dose activity change, negative = inhibition, actives largely listed as inhibitors. 500 tested, 79% active. AID 686980; note: % is set by controls: 0 for no effect and ±100 for the full control effect; nearly all actives have a fitted effect of over 65% in size
POLI cherry-pick – Human Pol iota inhibitor confirmatory assay. shares compounds with Pol kappa inh-1. Pol iota primer extension, TAMRA/BHQ fluorescence. Potency, µM, hits mostly inhibitors. 1,500 tested, 77% active. AID 720496
Pol kappa inh-2 – Pol kappa (human) inhibition, cherry-pick confirmation; shares compounds with Pol eta inh-1; 920 tested, 76% active; AID 720501; Potency, µM, usual class: inhibitors; purified Pol-kappa, fluorescent strand-displacement substrate
Pol eta inh-2 – confirmation of human DNA polymerase eta inhibitors; shares compounds with Pol eta inh-1; Pol eta primer extension, TAMRA/BHQ fluorescence, 10 min; Potency, µM, actives largely listed as inhibitors; 2,600 tested, 64% active; AID 720502
Active calls of the source: *; ? = inconclusive; · = not tested or not shown; ! = not active in a repeat; [ ] = another dose, or the depositor's remark. Calls come from the whole dose curve; as a rule, active = well fitted curve in the direction sought with a large enough effect; inconclusive = small, poorly fitted or top-dose-only effect, or another doubt; inactive = no such curve, though single readings can be large; an effect the other way counts as inactive or inconclusive. Potency is the fitted concentration of half-maximal effect.

SMILES	Pol iota inh	Pol kappa inh-1	GLS inh	Pol eta inh-1	APE1 inh	POLB inh	POLI cherry-pick	Pol eta inh-2	others
CCn1c2ccccc2c2cc(NC(=O)COC(=O)c3ccc(NC(=O)CC#N)cc3)ccc21	22µM*	22µM*	2%	?	-20%	·	?	60*
COc1ccc(C(=O)/C=C/c2ccc(OCc3ccccc3)cc2)cc1CSCC(=O)O	45µM*	-20%	-13%	45µM*	7%	5%	?	?
O=C(O)c1ccccc1/C=N/NC(=O)c1cc(-c2ccco2)nc2ccccc12	?	35µM*	1%	3.2µM*	22µM*	8.9µM*	17*	7.6*
O=C(Nc1nc(-c2cccs2)cs1)C1=COCCO1	-9%	-11%	?	-14%	0%	1%	·	·
CCCc1c(-c2ccccc2F)ncn1CCc1ccccc1OC	·	·	0%	·	·	·	·	·
O=C(O)c1cc(-c2ccc(/C=C3\NC(=O)N(c4ccc(Cl)cc4)C3=O)o2)ccc1Cl	10µM*	10µM*	20µM*	3.5µM*	25µM*	6.3µM*	21*	5.4*	PGK validate=21µM*;Pol kappa inh-2=17*
COc1cccc(CC2(CO)CCCN(C(=O)c3cc[n+]([O-])cc3)C2)c1 (stereo unspecified)	-11%	3%	9%	-3%	14%	36%	·	·
Cc1ccc(C(=O)Nc2ccc3c(c2)OCCO3)o1	-5%	-13%	7%	-10%	2%	0%	·	·
Cc1cccc(NC(=O)CSc2nc(N)c(NC(=O)c3ccccc3F)c(=O)[nH]2)c1	14%	0%	0%	-21%	82%	15%	·	·
O=c1c2ccccc2oc2cc(Br)ccc12	44%	1%	-5%	-17%	·	·	·	·
Oc1cc2c(cc1O)C1c3ccc(O)c(O)c3OCC1(O)C2 (stereo unspecified)	7.9µM*	0.18µM*	-27%	7.1µM*	14µM*!	13µM*	24*	27*	PGK validate=5.8µM*
COc1cc(-c2noc(C)c2/C=C/c2ccc(C(=O)O)cc2)cc(OC)c1OC	?	71µM*	2%	13µM*	?	14µM*	42*	27*
CCc1c(C)c2ccc(OCC(N)=O)cc2oc1=O	6%	-5%	-5%	-21%	-11%	4%	·	·
Cc1ccccc1Nc1cc2ccccc2c(=O)[nH]1	?	-11%	56%	11µM*	-8%	-12%	75*	38*
O=C1NN(c2ccccc2)C(=O)/C1=C/c1ccc(Sc2ccc(Cl)cc2)o1	7.9µM*	50µM*	-19%	·	0%	?	?	30*
CCN(CC)S(=O)(=O)c1cccc(C(=O)N/N=C/c2ccc(O)c(O)c2O)c1	?	?	-25%	?	-15%	-2%	?	·
CC(C)=NNc1nc(-c2ccc(N3C(=O)CCC3=O)cc2)cs1	?	-19%	?	?	6%	38%	·	·
O=C(NCc1ccco1)c1cc2ccc(O)cc2oc1=O	?	79µM*	-8%	6.3µM*	?	16µM*	·	76*	PGK validate=16µM*
CCc1ccc(C(=O)OCC(=O)N(CC)c2c(N)n(Cc3ccccc3)c(=O)[nH]c2=O)cc1	14%	-1%	-5%	-22%	1%	·	·	·
Cc1cccc(-c2nc(SCCCOc3cc(C)c(Cl)c(C)c3)n3[nH]c(=O)cc3n2)c1	-11%	-2%	-5%	1%	·	8%	·	·
CN(C)c1ccc2cc(S(=O)(=O)O)cc(O)c2c1	?	32µM*	?	10µM*	·	·	?	19*
CC(=O)c1ccc(S(=O)(=O)N2Cc3ccccc3CC2C(=O)O)cc1 (stereo unspecified)	?	50µM*	-8%	5µM*	?	13µM*	27*	15*
O=C(CN1CCN(C(=O)c2ccco2)CC1)Nc1ccc2c(c1)OCCO2	3%	4%	11%	10%	-7%	8%	·	·
Cc1ccc[n+](-c2nc([O-])sc2C=O)c1	?	?	-3%	22µM*	-11%	?	?	?
O=C(N/N=C/c1cn(Cc2ccccc2)c2ccccc12)c1cc(O)cc(O)c1	?	?	-21%	45µM*	15µM*	32µM*	34*	30*	Pol kappa inh-2=19*
SMILES	Pol iota inh	Pol kappa inh-1	GLS inh	Pol eta inh-1	APE1 inh	POLB inh	POLI cherry-pick	Pol eta inh-2	others
COc1ccc(CC(=O)Nc2ccccc2Oc2ccccc2)cc1	·	·	·	·	3%	-21%	·	·
CCCCN(C(=O)c1cc2c(s1)CCC2)c1c(N)n(CCC)c(=O)[nH]c1=O	20µM*	?	-16%	13µM*	-38%	·	60*	76*	Pol kappa inh-2=?
CCOc1ccc(-c2n[nH]c(C)c2-c2ccccc2OC)c(O)c1	-2%	-13%	-5%	-18%	0%	-9%	·	·
CSc1ncccc1C(=O)OCC(=O)NC1CCS(=O)(=O)C1 (stereo unspecified)	18%	-2%	3%	-2%	-1%	32%	·	·
C=CCSC1=N/C(=C\C=C\c2ccco2)C(=O)S1	4.5µM*	14µM*	-2%	3.5µM*	10µM*	2.5µM*	21*	21*	Pol kappa inh-2=9.5*
CCOC(=O)c1ccc(N2N=C(C)/C(=C/C=C/c3ccco3)C2=O)cc1	?	-25%	-1%	-14%	4%	?	·	·
CCN=C1S/C(=C\c2cn(C(C)=O)nc2-c2ccccc2)C(=O)N1CC	-12%	-9%	4%	-13%	-5%	9%	·	·
COc1ccccc1CNC(=O)CCS(=O)(=O)c1ccc2c(c1)CC(C)N2C(=O)C1CC1 (stereo unspecified)	10%	6%	4%	-16%	26%	83%	·	·
COc1cc(NC(=O)c2noc3c2CCC3)c(OC)cc1Cl	?	32µM*	?	18µM*	?	10µM*	38*	38*
COc1ccc(CCNC(=O)c2cc(-c3ccco3)nc3ccccc23)cc1	22µM*	79µM*	186%	8.9µM*	·	·	34*	67*
